# According to the supplement of paper PMC10849652:
# Of roughly 8,800 targets only a part is listed; those with a hit were picked by preference. About 0.5% of all pairs of compound and target were hits. Values without a mark were called inactive.
# How the values were obtained:
# Assay in all cases: log2 fold change, soluble protein after heating vs DMSO (PISA); higher = thermal stabilisation; K562 lysate, 10 uM; active = over 0.2 and 3.5 SD of the protein, either way, in both replicates (recomputed)
# erlotinib = compound: C#Cc1cccc(Nc2ncnc3cc(OCCOC)c(OCCOC)cc23)c1 [erlotinib]
# Method in brief: (§1)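 A 30 min treatment with 10 μM compound was applied to crude K562 extract at 1 mg/mL protein in PBS pH 7.4 with 1 mM MgCl2. Heating for 3 min spanned 48°C-58°C, after which aliquots were pooled, adjusted to 0.5% NP-40 at 4°C and spun at 21,000xg for 90 min. TMTpro 16plex LC-MS/MS of the supernatant, with channel sums equalised, gave values recorded as log-two fold change in thermal stability against solvent controls, from duplicates.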
# [1] = compound: C/C(=N\NC(=O)C1=CC(=CC=C1)S(=O)(=O)N2CCOCC2)/C3=C(C=CC(=C3)Cl)O
# Method in brief: as §1
# [2] = compound: C1=CC(=CC=C1C2=NC3=C(N2)C=C(C=C3)C(=O)N)OC4=CC=C(C=C4)Cl
# Method in brief: as §1
# [3] = compound: C1=CC2=C(C=CC(=C2)/C=C\3/C(=O)NC(=NCC4=CC=CS4)S3)N=C1
# Method in brief: as §1
# [4] = compound: C1=CC2=NC=CN=C2C=C1/C=C/3\C(=O)NC(=O)S3
# Method in brief: as §1
# [5] = compound: C1=CC=C(C=C1)C2=NC(=C(N2)C3=CC=NC=C3)C4=CC(=C(C=C4)Cl)O
# Method in brief: as §1
# [6] = compound: C1=CC=C2C(=C1)C3=NNC4=CC=CC(=C43)C2=O
# Method in brief: as §1
# [7] = compound: C1CCN(C1)C(=O)NC2=CC=CC(=C2)NC3=NC=C(C(=N3)NCCC4=CN=CN4)Br
# Method in brief: as §1
# [8] = compound: C1CN(CCC1(CC2=CC=C(C=C2)Cl)N)C3=NC=NC4=C3C=CN4
# Method in brief: as §1
# IRAK-1-4 Inhibitor I = compound: C1COCCN1CCN2C3=CC=CC=C3N=C2NC(=O)C4=CC(=CC=C4)[N+](=O)[O-] [IRAK-1-4 Inhibitor I]
# Method in brief: as §1
# ibrutinib = compound: C=CC(=O)N1CCC[C@@H](n2nc(-c3ccc(Oc4ccccc4)cc3)c3c(N)ncnc32)C1 [ibrutinib]
# Method in brief: as §1
# [9] = compound: CC(=O)c1cnc2ccc(-c3cc(Cl)c(O)c(Cl)c3)nc2c1N[C@H]1CC[C@H](CN(C)C)CC1
# Method in brief: as §1
# ralimetinib = compound: CC(C)(C)Cn1c(N)nc2ccc(-c3[nH]c(C(C)(C)C)nc3-c3ccc(F)cc3)nc21 [ralimetinib]
# Method in brief: as §1
# [10] = compound: CC(C)(O)CC(=O)NCCn1ccc2ncnc(Nc3ccc(Oc4cccc(C(F)(F)F)c4)c(Cl)c3)c21
# Method in brief: as §1
# [11] = compound: CC(C)C1=C2N=C(C=C(N2N=C1)NCC3=CC=CC=C3)NCCCCCCN
# Method in brief: as §1
# [12] = compound: CC1=C(C(CC(=O)N1)C2=CC=C(C=C2)C(F)(F)F)C(=O)NC3=C(C=C4C(=C3)C=NN4)F
# Method in brief: as §1
# [13] = compound: CC1=C(C2=C(C=C1)C(=O)C3=CC=CC=C3N2CCCN)C
# Method in brief: as §1
# [14] = compound: CC1=C(C=C(C=C1)NC(=O)C2=CC(=CC=C2)C(C)(C)C#N)NC3=CC4=C(C=C3)N=CN(C4=O)C
# Method in brief: as §1
# [15] = compound: CC1=C(C=C(C=C1)NC(=O)C2=CC(=CC=C2)N(C)C)NC(=O)C3=CC=C(C=C3)O
# Method in brief: as §1
# [16] = compound: CC1=CC=C(C=C1)SC2=C3C=C(SC3=CN=C2)C(=O)N
# Method in brief: as §1
# UniProt Q53S58, sequence (Q53S58 whole entry, looked up): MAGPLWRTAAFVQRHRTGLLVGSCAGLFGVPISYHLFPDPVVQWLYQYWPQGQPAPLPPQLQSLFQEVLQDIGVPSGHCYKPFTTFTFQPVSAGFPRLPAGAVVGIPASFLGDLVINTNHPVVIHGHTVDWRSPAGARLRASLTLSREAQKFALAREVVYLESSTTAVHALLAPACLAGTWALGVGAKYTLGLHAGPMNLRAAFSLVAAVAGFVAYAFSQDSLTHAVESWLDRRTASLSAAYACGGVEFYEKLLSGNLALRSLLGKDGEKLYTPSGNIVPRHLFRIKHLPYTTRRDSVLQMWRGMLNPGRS
# UniProt Q8TBZ6, sequence (Q8TBZ6 whole entry, looked up): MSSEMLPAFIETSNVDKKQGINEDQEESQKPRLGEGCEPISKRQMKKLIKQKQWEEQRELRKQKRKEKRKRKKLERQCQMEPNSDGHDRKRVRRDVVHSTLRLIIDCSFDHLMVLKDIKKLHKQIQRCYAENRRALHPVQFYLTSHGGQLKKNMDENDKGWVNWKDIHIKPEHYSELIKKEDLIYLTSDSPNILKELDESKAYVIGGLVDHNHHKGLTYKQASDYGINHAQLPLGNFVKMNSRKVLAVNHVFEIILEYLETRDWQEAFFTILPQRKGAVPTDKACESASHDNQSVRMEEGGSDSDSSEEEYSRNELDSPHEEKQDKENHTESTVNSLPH
# UniProt Q9BQE3, sequence (Q9BQE3 whole entry, looked up): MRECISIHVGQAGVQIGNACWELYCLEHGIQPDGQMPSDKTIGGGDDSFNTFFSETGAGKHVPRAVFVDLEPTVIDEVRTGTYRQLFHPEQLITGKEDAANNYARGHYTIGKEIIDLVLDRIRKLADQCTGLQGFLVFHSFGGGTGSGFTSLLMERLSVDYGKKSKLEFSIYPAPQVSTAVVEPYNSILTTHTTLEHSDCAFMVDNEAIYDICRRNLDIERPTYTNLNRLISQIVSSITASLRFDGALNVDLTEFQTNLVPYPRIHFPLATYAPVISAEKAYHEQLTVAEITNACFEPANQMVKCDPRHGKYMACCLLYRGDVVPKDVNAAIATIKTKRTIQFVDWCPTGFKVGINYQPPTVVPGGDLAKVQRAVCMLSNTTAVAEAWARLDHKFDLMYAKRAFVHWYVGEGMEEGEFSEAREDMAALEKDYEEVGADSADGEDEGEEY
# UniProt Q6PGP7, sequence (Q6PGP7 whole entry, looked up): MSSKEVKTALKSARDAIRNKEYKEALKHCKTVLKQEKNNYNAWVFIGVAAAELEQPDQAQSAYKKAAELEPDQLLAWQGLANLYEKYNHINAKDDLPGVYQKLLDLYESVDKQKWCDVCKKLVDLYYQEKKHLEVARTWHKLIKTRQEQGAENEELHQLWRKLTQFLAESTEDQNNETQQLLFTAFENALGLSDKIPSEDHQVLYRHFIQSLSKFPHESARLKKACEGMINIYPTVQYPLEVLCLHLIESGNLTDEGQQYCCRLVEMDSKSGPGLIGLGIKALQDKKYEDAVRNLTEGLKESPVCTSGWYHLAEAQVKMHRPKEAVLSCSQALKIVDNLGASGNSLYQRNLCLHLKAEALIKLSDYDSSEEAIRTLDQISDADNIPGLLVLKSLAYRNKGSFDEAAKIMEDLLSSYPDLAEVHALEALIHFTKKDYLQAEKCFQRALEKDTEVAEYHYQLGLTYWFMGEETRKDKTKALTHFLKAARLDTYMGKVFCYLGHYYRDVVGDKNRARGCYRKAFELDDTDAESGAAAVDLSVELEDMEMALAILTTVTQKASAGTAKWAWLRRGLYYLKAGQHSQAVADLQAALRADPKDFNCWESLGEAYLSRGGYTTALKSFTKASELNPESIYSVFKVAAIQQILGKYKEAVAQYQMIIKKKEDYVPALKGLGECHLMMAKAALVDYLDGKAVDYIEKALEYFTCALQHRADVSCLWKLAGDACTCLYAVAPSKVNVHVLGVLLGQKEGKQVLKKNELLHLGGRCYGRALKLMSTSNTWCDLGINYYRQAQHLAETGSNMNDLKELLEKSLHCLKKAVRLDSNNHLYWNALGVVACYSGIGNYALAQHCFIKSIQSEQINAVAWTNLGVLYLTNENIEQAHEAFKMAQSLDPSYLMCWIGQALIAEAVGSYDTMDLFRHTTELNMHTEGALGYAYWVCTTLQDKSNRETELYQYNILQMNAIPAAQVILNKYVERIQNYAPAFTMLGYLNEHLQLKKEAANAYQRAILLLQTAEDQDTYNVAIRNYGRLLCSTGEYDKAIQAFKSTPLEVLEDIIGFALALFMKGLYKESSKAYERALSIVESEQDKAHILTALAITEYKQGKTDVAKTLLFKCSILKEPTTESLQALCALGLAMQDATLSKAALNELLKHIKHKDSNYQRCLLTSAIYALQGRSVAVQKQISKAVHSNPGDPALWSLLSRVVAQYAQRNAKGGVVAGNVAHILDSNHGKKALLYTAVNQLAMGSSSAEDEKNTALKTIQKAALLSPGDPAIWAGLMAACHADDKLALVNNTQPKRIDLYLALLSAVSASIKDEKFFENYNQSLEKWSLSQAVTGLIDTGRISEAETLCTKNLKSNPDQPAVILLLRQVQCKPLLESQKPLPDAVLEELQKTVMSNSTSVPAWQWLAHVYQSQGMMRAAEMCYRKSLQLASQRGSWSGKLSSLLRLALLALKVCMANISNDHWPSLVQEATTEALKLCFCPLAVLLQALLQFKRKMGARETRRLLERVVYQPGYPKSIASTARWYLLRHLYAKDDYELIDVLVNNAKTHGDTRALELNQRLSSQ
# UniProt P51668, sequence (P51668 whole entry, looked up): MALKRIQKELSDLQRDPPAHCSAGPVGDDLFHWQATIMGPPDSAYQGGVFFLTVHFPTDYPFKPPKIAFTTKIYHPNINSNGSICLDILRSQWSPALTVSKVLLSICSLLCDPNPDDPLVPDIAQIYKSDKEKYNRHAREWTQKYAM
# UniProt Q96S44, sequence (Q96S44 whole entry, looked up): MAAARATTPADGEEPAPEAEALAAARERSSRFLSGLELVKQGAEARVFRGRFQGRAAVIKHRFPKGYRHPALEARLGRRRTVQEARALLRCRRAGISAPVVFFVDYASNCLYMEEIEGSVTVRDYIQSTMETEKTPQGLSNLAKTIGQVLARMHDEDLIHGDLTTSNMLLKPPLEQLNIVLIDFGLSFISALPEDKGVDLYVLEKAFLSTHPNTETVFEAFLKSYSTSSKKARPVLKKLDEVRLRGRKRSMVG
# UniProt Q04726, sequence (Q04726 whole entry, looked up): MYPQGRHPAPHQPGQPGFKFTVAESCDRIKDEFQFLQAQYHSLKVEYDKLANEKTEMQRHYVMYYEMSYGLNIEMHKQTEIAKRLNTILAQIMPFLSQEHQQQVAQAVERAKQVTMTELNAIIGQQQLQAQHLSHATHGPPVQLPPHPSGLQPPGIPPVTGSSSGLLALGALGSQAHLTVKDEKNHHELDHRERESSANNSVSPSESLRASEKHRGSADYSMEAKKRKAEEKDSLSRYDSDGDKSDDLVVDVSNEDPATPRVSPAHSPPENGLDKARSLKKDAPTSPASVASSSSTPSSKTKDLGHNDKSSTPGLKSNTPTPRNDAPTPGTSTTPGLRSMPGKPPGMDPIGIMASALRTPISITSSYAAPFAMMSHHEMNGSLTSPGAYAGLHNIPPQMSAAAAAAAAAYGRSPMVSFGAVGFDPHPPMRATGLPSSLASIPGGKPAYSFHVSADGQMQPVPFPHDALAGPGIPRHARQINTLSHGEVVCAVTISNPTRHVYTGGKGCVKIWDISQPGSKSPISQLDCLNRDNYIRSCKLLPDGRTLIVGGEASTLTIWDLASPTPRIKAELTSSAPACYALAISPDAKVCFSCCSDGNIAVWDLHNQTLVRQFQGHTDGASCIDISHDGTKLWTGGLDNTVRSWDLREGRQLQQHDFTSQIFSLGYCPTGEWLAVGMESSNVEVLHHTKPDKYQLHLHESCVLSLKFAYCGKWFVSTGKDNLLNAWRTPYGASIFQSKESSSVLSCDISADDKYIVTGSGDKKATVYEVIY
# UniProt Q96K49, sequence (Q96K49 whole entry, looked up): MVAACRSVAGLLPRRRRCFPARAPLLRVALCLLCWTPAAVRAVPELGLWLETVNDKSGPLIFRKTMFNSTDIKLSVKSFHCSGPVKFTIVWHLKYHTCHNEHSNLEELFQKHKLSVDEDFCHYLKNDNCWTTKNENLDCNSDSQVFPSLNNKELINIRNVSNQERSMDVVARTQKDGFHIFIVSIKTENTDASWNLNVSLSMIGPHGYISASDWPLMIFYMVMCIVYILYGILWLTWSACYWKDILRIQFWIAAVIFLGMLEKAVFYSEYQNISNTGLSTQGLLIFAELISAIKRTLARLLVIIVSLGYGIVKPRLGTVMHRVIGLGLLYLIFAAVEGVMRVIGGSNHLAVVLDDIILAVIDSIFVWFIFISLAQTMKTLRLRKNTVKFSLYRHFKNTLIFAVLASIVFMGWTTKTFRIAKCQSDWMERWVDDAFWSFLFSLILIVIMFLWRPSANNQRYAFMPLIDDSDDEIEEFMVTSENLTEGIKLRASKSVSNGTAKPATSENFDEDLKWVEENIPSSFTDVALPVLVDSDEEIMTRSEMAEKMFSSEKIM
# UniProt Q9Y5Z9, sequence (Q9Y5Z9 whole entry, looked up): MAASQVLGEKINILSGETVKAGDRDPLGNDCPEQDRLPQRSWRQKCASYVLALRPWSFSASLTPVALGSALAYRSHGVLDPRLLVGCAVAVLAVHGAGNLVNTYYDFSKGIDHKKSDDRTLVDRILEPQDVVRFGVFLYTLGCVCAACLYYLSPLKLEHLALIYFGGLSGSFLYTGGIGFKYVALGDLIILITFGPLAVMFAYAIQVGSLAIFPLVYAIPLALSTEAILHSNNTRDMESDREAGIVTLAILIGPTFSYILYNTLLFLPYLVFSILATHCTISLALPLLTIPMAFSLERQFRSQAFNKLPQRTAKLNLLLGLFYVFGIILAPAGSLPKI
Target,log2 fold change (erlotinib),log2 fold change [1],log2 fold change [2],log2 fold change [3],log2 fold change [4],log2 fold change [5],log2 fold change [6],log2 fold change [7],log2 fold change [8],log2 fold change (IRAK-1-4 Inhibitor I),log2 fold change (ibrutinib),log2 fold change [9],log2 fold change (ralimetinib),log2 fold change [10],log2 fold change [11],log2 fold change [12],log2 fold change [13],log2 fold change [14],log2 fold change [15],log2 fold change [16]
TBCE (UniProt Q15813),0.02,0.049,-0.016,0.004,0.014,0.001,-0.07,-0.027,0.038,-0.002,-0.027,0.004,0.037,0.01,-0.004,0.003,0.004,-0.007,0.025,-0.016
TMEM177 (UniProt Q53S58),0.042,0.06,-0.042,0.016,-0.019,-0.054,0.148,0.019,0.005,0,0.079,-0.022,-0.287,-0.311 (active),0.007,,,-0.03,0.032,-0.005
UBIAD1 (UniProt Q9Y5Z9),0.013,0.16,-0.128,0.092,,0.249,0.46 (active),0.023,0.057,-0.042,,-0.012,0.01,0.007,0.067,-0.159,-0.049,0.088,0.012,0.009
TLE3 isoform 4 (UniProt Q04726),0.005,-0.025,0.03,-0.012,0,0.016,-0.002,-0.006,0.029,-0.016,-0.002,-0.01,0.003,-0.005,0,-0.023,0.012,-0.016,0.003,-0.022
UBE2D1 (UniProt P51668),-0.043,0.008,0.072,-0.007,-0.032,0.008,-0.006,-0.042,0.015,-0.038,-0.033,0.017,-0.009,0.073,0.01,-0.03,-0.007,-0.002,0.043,-0.007
TBC1D20 isoform 3 (UniProt Q96BZ9),-0.073,0.142,-0.113,0.043,0.117,-0.038,-0.018,0.033,0.023,0.132,0.078,-0.016,0.001,-0.14,-0.082,,0.05,-0.171,0.019,-0.005
TPM1 isoform 4 (UniProt P09493),-0.126,-0.004,0.005,0.018,0.114,-0.026,-0.015,0.014,-0.052,-0.009,-0.019,0.009,0.001,-0.011,-0.024,-0.011,0.062,0.011,-0.022,0.001
TFAP4 (UniProt Q01664),-0.063,-0.042,0.017,-0.025,0.018,-0.09,0.055,0.135,-0.016,-0.061,0.057,0.141,0.004,-0.26,-0.109,0.046,,0.058,0.038,0.07
TUBB6 (UniProt K7ES63),-0.19,0.058,-0.06,0.047,-0.01,-0.154,-0.029,-0.19,-0.22,0.048,-0.005,0.076,0.094,-0.07,0.132,-0.061,,-0.005,0.027,-0.098
TTC37 (UniProt Q6PGP7),0.05,-0.148,0.07,-0.014,-0.069,-0.187,-0.068,,,0.051,0.012,0.047,-0.024,0.012,-0.012,-0.019,-0.188,0.154,-0.043,-0.15
UCHL5 (UniProt Q5LJA9),-0.052,0.084,0.005,-0.024,-0.032,0.016,-0.045,0.035,0.006,0.054,0.009,0.078,-0.007,-0.113,0.044,,0,0.012,0.035,0.01
TP53RK (UniProt Q96S44),-0.005,0.025,0.038,-0.24 (active),-0.37 (active),-0.03,0.042,0.014,-0.022,-0.008,0.02,-0.059,0.019,-0.008,0.007,-0.013,-0.004,0,-0.02,-0.071
TRMT10A (UniProt Q8TBZ6),-0.003,-0.26,-0.007,-0.018,-0.024,0.018,0.252 (active),-0.017,0.044,0.044,-0.002,-0.003,0.021,-0.01,-0.033,0.009,-0.031,0.06,-0.022,0.07
TMEM87B (UniProt Q96K49),-0.016,0.103,0.093,-0.003,0.117,0.03,-0.019,0.006,-0.008,-0.045,-0.076,-0.017,-0.003,-0.001,-0.047,-0.011,-0.01,-0.012,0.028,-0.012
TUBA1C (UniProt Q9BQE3),0.007,-0.028,0.044,-0.019,-0.012,0.031,-0.077,-0.008,0.014,0.04,-0.001,0.017,0.007,-0.043,0.032,0.015,-0.035,-0.012,0.043,0.009
TFPI (UniProt P10646),-0.069,0.093,0.011,0.089,-0.141,-0.02,-0.232,-0.096,0.065,0.003,0.024,0.035,0.046,-0.003,-0.011,-0.042,,0.021,-0.027,0.073
